From PubChem BioAssay AID485364 (National Center for Advancing Translational Sciences (NCATS), 2010)
Several values for one entry are separate records, joined by “and”; a condition that tells them apart may be missing. Identical values can stand only once. Among all 360,000 compounds or so, about 11,000 (3.1%) were called active. Another 4% or so got no clear call; they are omitted. The call rests on the fitted dose curve; in most records, active means well fitted inhibition curve with a large enough effect; inconclusive means small, poorly fitted or top-dose-only effect; inactive means no such curve, though single readings can be large or run the other way. The sample as a whole holds a higher share of actives than the screen did. The source holds several records for some structures; these can differ, active in one and inactive in another.

The compounds below were run against Schistosoma mansoni thioredoxin glutathione reductase (TGR) (UniProt Q962Y6) (assay: qHTS Assay for the Inhibitors of Schistosoma Mansoni Peroxiredoxins). Conditions: purified TGR, DTNB reduction, TNB absorbance 405 nm; series mostly up to 114 µM; activity change, negative = inhibition: at the top concentration.
Procedure, shortened: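 First, TGR (20 nM dispensed) and NADPH were mixed with compound. Second, a 15 min room-temperature incubation followed. Third, further NADPH and then DTNB were added to start the reaction. Finally, TNB absorbance was monitored kinetically.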
Further: nearly all actives have a fitted effect of over 60% in size.
On the % scale 0 is the no-effect control and ±100 the full control effect; potency means the concentration at half of the fitted maximal effect.

| Structure (SMILES) | Potency | activity change, negative = inhibition |
| --- | --- | --- |
| CC[N+](C)(CC)CCC[n+]1c(-c2ccccc2)c2cc(N)ccc2c2ccc(N)cc21 | 39.8 µM (active) |  |
| Cc1cc(NC(=O)Nc2ccccc2[N+](=O)[O-])no1 |  | 12.6% (inactive) |
| O=C(NCc1ccc2c(c1)CCN2C(=O)c1ccccc1)Nc1cc(F)ccc1F |  | -1.99% (inactive) |
| COc1ccc(C(=O)COC(=O)CNC(=O)c2cccs2)cc1Br |  | -32.3% (inactive) |
| COc1ccc(-n2c(C)nc3c(cnn3-c3ccc(F)cc3)c2=O)cc1 |  | 7.03% (inactive) |
| Cc1ccc(OCC(=O)c2cc(C)n(Cc3ccco3)c2C)c([N+](=O)[O-])n1 | 35.5 µM (active) |  |
| Cc1ccc(CNC(=O)Cn2c(=O)ccc3cc(S(=O)(=O)N4CCCC4)ccc32)cc1 |  | -0.446% (inactive) |
| CCCCNC(=O)C1CCCN(c2nnc(C)c3c(C)n(-c4ccc(Cl)cc4)nc23)C1 (centres undefined) |  | -3.38% (inactive) |
| CCc1ccc(CNCc2c(C(=O)O)n(Cc3ccc(F)cc3Cl)c3cc(OC)ccc23)cc1 |  | 7.86% (inactive) |
| Cc1ccc(C)c(NC(CC(=O)c2ccccc2)C(=O)OCC(=O)c2cccs2)c1 (centres undefined) | 12.6 µM (active) |  |
| Cc1ccc(N(C)C(=O)C2CCN(S(=O)(=O)c3ccc4c(c3)CCCN4C(=O)C3CCC3)CC2)cc1 |  | -0.86% (inactive) |
| Cc1ccc2nc(NC(=O)c3nc(SCc4ccccc4F)ncc3Cl)sc2c1 |  | -1.27% (inactive) |
| COC(=O)c1sccc1NC(=O)c1ccc(Cl)cc1 |  | -1.81% (inactive) |
| Cc1ccc(-c2noc(-c3nnn(-c4cccc(C(F)(F)F)c4)c3N)n2)cc1 |  | 7.72% (inactive) |
| C/C=C(\C)C(=O)N1CC2(CC(c3cccc(NC(=O)CCCCC)c3)=NO2)C[C@@H]1C(N)=O (some centres undefined) |  | -7.23% (inactive) |
| COc1ccc(CS(=O)/C(Cl)=C(/Cl)C(=O)Nc2ccc(OC)nc2)cc1 (centres undefined) | 0.447 µM (active) |  |
| O=S(=O)(c1cc(Cl)ccc1Cl)N1CCN(Cc2ccco2)CC1 |  | -16.2% (inactive) |
| COc1ccc(C2=NC(c3ccncc3)=Nc3ccc(Br)cc3N2)cc1 |  | -3.27% (inactive) |
| O=c1n(Cc2cccc(C(F)(F)F)c2)c2ccccc2c2nc(-c3ccccc3)nn12 |  | 8.09% (inactive) |
| Cc1sc2ncn(CC(=O)N3CCN(c4ccc(F)cc4)CC3)c(=O)c2c1S(=O)(=O)N1CCN(c2ncccn2)CC1 |  | -0.836% (inactive) |
| Cc1ccc(C(=O)Cc2nnc(C)s2)cc1 | 10 µM (active) |  |
| CCOC(=O)c1c(C)oc2nc(C)nc(N3CCN(c4ccc(OC)cc4)CC3)c12 |  | 0.844% (inactive) |
| CCSc1nc(C)c(CCOc2cccc(C)c2)c(=O)[nH]1 |  | -7.91% (inactive) |
| COc1ccc(CNC(=O)CSc2n[nH]c(-c3ccc(F)cc3)n2)cc1 |  | 2.87% (inactive) |
| CC(C)Oc1ccc(CNC(=O)C2CCN(c3nc4ccccc4n(C)c3=O)CC2)cc1 |  | 1.86% (inactive) |

| Structure (SMILES) | Potency | activity change, negative = inhibition |
| --- | --- | --- |
| COc1ccccc1NC(=O)C1=C(C)Nc2nc(SCC(=O)c3ccc(C)cc3)nn2C1c1ccccc1C (centres undefined) |  | 7.49% (inactive) |
| CCc1ccc(-n2nc(C)c3c(C)cc(=O)n(CC(=O)Nc4ccc(F)cc4C)c32)cc1 |  | -0.967% (inactive) |
| CCc1ccc(S(=O)(=O)c2nnn3c2nc(NCc2ccccc2OC)c2cc(Cl)ccc23)cc1 |  | 8.14% (inactive) |
| COc1ccc(NC(=O)c2sc3nc[nH]c(=O)c3c2C)cc1 |  | -1.14% (inactive) |
| O=C(Nc1ccc(-c2nc3cc(NC(=O)c4ccccc4Cl)ccc3o2)cc1)c1ccccc1Cl |  | 2.81% (inactive) |
| Cc1ccccc1-c1nc(CS(=O)(=O)CC(=O)Nc2cc(Cl)cc(Cl)c2)c(C)o1 |  | -0.424% (inactive) |
| COc1cccc(-c2nc(CS(=O)(=O)CC(=O)N3CCN(c4cc(C)ccc4C)CC3)c(C)o2)c1 |  | -0.431% (inactive) |
| CCOC(=O)c1ccc(NC(=O)c2nc(SCc3ccc(F)cc3)ncc2Cl)cc1 |  | 6.67% (inactive) |
| NC(=O)CSc1nc2c(oc3ccccc32)c(=O)n1Cc1ccccc1 |  | 5.1% (inactive) |
| CCOC(=O)c1cccc(NC(=O)C(Cc2ccccc2)NS(=O)(=O)c2cccc3nsnc23)c1 (centres undefined) |  | 3.11% (inactive) |
| COc1ccc(Cl)cc1S(=O)(=O)N1CCN(CC(=O)C(C)(C)C)CC1 |  | -27.4% (inactive) |
| Cn1c(NN)nc2sc3c(c2c1=O)CCC3 |  | 0.729% (inactive) |
| Cc1ccccc1-c1nc(CS(=O)(=O)CC(=O)NC(C)c2ccccc2)c(C)o1 (centres undefined) | inactive and 39.8 µM (active) |  |
| O=C(O)CSc1ccc(S(=O)(=O)N2CCCC2)cn1 | 50.1 µM (active) |  |
| COc1cc(NS(=O)(=O)c2ccc(NC(=S)NC(=O)c3ccc(Br)cc3)cc2)ncn1 | 17.8 µM (active) |  |
| CCCN(C(=O)Cn1ncc2c([nH]c3ccc(C)cc32)c1=O)c1ccccc1C |  | 0.145% (inactive) |
| CCN(CCCNC(=O)c1ccc(Sc2ccc(C)cc2)c(NC(C)=O)c1)c1cccc(C)c1 |  | 1.43% (inactive) |
| COc1ccc(Cn2ccc3nc(C)c(C(=O)Nc4ccc(C)c(F)c4)cc3c2=O)cc1 |  | -0.138% (inactive) |
| Cc1c(-c2ccccc2)nc(N)c(C#N)c1-c1cccs1 |  | 3.35% (inactive) |
| Cc1ccc(Nc2c(-c3ccc(Cl)cc3)nc3sccn23)c(C)c1 |  | 12.8% (inactive) |
| Cc1ccc(N2CC(c3nnc(Cc4ccccc4Cl)o3)CC2=O)cc1 (centres undefined) |  | 12% (inactive) |
| Cc1ccc(Cn2c(C)nc3c(c2=O)c2nc4ccccc4nc2n3Cc2ccco2)cc1 | 1.41 µM (active) |  |
| Cc1ccc(Cl)cc1N(C)C(=O)C1CCCN(c2ncnc3onc(-c4ccc(F)cc4)c23)C1 (centres undefined) |  | 6.45% (inactive) |
| O=C1NC(=O)N(c2ccccc2)C(=O)/C1=C/c1ccc([N+](=O)[O-])s1 | 5.62 µM (active) |  |
